Laboratory results from PubChem BioAssay (NCATS).
For part of these data: Results with a measured potency or affinity are listed apart. The source made the active and inactive calls. The rule behind the calls is not given here.

Legend:
[1] = Ebola virus entry assay, green fluorescence channel
[2] = Ebola virus entry assay, blue channel fluorescence
[3] = Ebola virus entry assay, ratio channel
[4] = Ebola virus entry assay, green channel fluorescence
[5] = Ebola virus entry assay, reporter ratio channel; Channel type: primary
[6] = Ebola virus entry assay, blue channel (ratio component)

Measured: efficacy
Throughout, for efficacy: 0% is about no effect.

CC(=O)O[C@H]1CC[C@@]2(C)C(=CC[C@@H]3[C@@H]2CC[C@]2(C)C(C(C)=O)=CC[C@@H]32)C1
inactive: [1] -13.1% | [2] | [3] | [4] | [5] | [6]

CC(C)(Oc1ccc(CCNC(=O)c2ccc(Cl)cc2)cc1)C(=O)O
inactive: [1] -16.5% | [2] | [3] | [4] | [5] | [6]

CC1CC(=O)NN=C1c1ccc(NCC(C)(C)NCC(O)COc2cc(Cl)ccc2C#N)cc1 (stereo not drawn)
inactive: [1] 42.4% | [2] | [3] | [4] | [5] | [6]

CCCCOC(=O)CCCCCCCCC(=O)OCCCC
inactive: [1] -13.9% | [2] | [3] | [4] | [5] | [6]

C[N+](C)(C)CCCCCCCCCC[N+](C)(C)C
inactive: [1] -18% | [2] | [3] | [4] | [5] | [6]

CCOc1ccc(C(=O)OCCN(CC)CC)cc1
inactive: [1] 22.6% | [2] | [3] | [4] | [5] | [6]

Cc1ccc2c(Cl)cc(Cl)c(O)c2n1
inactive: [1] -13.1% | [2] | [3] | [4] | [5] | [6]

CCN(CC)CC(=O)Nc1c(C)cccc1C
inactive: [1] 11% | [2] | [3] | [4] | [5] | [6]

Cc1ccc2nc(N)[nH]c(=O)c2c1Sc1ccncc1
inactive: [1] 17.5% | [2] | [3] | [4] | [5] | [6]

Cc1c(Cn2ccnc2)c2ccccc2n1CCC(=O)O
inactive: [1] 14% | [2] | [3] | [4] | [5] | [6]

N[C@@H](Cc1c[nH]c2ccc(O)cc12)C(=O)O
inactive: [1] 27.4% | [2] | [3] | [4] | [5] | [6]

C/C(=C(\CCOP(=O)(O)O)SC(=O)c1ccccc1)N(C=O)Cc1cnc(C)nc1N
inactive: [1] -17.4% | [2] | [3] | [4] | [5] | [6]

Clc1ccccc1-c1nc(-c2ccncc2)no1
inactive: [1] -9.78% | [2] | [3] | [4] | [5] | [6]

CNC(=O)c1c(I)c(NC(=O)CCCCC(=O)Nc2c(I)c(C(=O)O)c(I)c(C(=O)NC)c2I)c(I)c(C(=O)O)c1I
inactive: [1] -24% | [2] | [3] | [4] | [5] | [6]

CCc1nnc(NS(=O)(=O)c2ccc(N)cc2)s1
inactive: [1] -8.59% | [2] | [3] | [4] | [5] | [6]

Cl/C(=C\n1cncn1)c1ccc(Cl)cc1Cl
inactive: [1] -16.7% | [2] | [3] | [4] | [5] | [6]

CN(C)CCCO[C@@H]1[C@H]2OC(C)(C)O[C@H]2O[C@@H]1C(O)CO (stereo partly drawn)
inactive: [1] -11.8% | [2] | [3] | [4] | [5] | [6]

CCCCC(CC)COC(=O)C(C#N)=C(c1ccccc1)c1ccccc1 (stereo not drawn)
inactive: [1] 53.9% | [2] | [3] | [4] | [5] | [6]

CC(=O)[C@H]1CC[C@H]2[C@@H]3CC=C4C[C@@H](O)CC[C@]4(C)[C@H]3CC[C@]12C
inactive: [1] -13.3% | [2] | [3] | [4] | [5] | [6]

Cc1c(N(C)C)c(=O)n(-c2ccccc2)n1C
inactive: [1] 14.3% | [2] | [3] | [4] | [5] | [6]

CCOC(=O)[C@H](CCc1ccccc1)N[C@@H](C)C(=O)N1C(=O)N(C)C[C@H]1C(=O)O
inactive: [1] -14.8% | [2] | [3] | [4] | [5] | [6]

O=C(O)CCC(=O)c1ccc(-c2ccccc2)cc1
inactive: [1] 17.7% | [2] | [3] | [4] | [5] | [6]

C[C@H]1C[C@H]2[C@@H]3CCC4=CC(=O)C=C[C@]4(C)[C@H]3C(=O)C[C@]2(C)[C@@]1(O)C(=O)CO
inactive: [1] -24.9% | [2] | [3] | [4] | [5] | [6]

O=C1O[C@H]([C@@H](O)CO)C(O)=C1O
inactive: [1] -34.4% | [2] | [3] | [4] | [5] | [6]

NS(=O)(=O)c1cc2c(cc1Cl)NC(C1CC3C=CC1C3)NS2(=O)=O (stereo not drawn)
inactive: [1] -30.9% | [2] | [3] | [4] | [5] | [6]

O=S(=O)(O)NC1CCCCC1
inactive: [1] 14.2% | [2] | [3] | [4] | [5] | [6]

CCOC(=O)C(=O)c1csc(NC=O)n1
inactive: [1] -15.8% | [2] | [3] | [4] | [5] | [6]

CNC(=O)Oc1ccc2c(c1)[C@]1(C)CCN(C)[C@@H]1N2C
inactive: [1] 20.2% | [2] | [3] | [4] | [5] | [6]
